These results are taken from the supplement of paper PMC9262897, “Low-cost anti-mycobacterial drug discovery using engineered E. coli” (Nature Communications, 2022).

Molecules are shown by their SMILES. Counter-ions that a name gives are not always drawn. ± gives the standard deviation of the averaged measurements.

The test system of this assay is E. coli TESEC Mtb Alr. Put plainly: growth (OD600 after 10 h); higher = more growth (less inhibition). The following applies: compound 0.1 mM. The protocol:
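TESEC Mtb Alr E. coli, or the Alr+ wild-type control, in 384-well plates with Prestwick library compounds at 0.1 mM and 1% DMSO, across arabinose induction levels of 1E3 to 1E7 nM. Growth is read as OD600 after 10 h at 37 °C in triplicate biological replicates.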

Where [1] appears, read: arabinose 1000 nM, raw OD600 reference: median of DMSO wells 0.294, cell-free background 0.041.
Setting [2] is: arabinose 10000 nM, raw OD600 reference: median of DMSO wells 0.264, cell-free background 0.041.
Where [3] appears, read: arabinose 100000 nM, raw OD600 reference: median of DMSO wells 0.201, cell-free background 0.041.
Where [4] appears, read: arabinose 1000000 nM, raw OD600 reference: median of DMSO wells 0.193, cell-free background 0.041.
The mark [5] stands for this setting: arabinose 10000000 nM, raw OD600 reference: median of DMSO wells 0.146, cell-free background 0.041.

As to `C[C@H](N)[C@H](O)c1cccc(O)c1` [Metaraminol bitartrate], the growth amounted to 0.278 ± 0.0096 under setting [1]; 0.267 ± 0.0062 under setting [2]; 0.186 ± 0.013 under setting [3]; 0.185 ± 0.0027 under setting [4]; 0.153 ± 0.018 under setting [5].
As to `Cc1c(-c2ccccc2)oc2c(C(=O)OCCN3CCCCC3)cccc2c1=O` [Flavoxate hydrochloride], the growth is, setting by setting: under setting [1], 0.171 ± 0.0084; under setting [2], 0.248 ± 0.0097; under setting [3], 0.145 ± 0.0026; under setting [4], 0.105 ± 0.0025; under setting [5], 0.139 ± 0.0023.
As to `Cc1cc(C(=O)NNCc2ccccc2)no1` [Isocarboxazid], the growth was 0.319 ± 0.014 under setting [1]; 0.28 ± 0.0081 under setting [2]; 0.234 ± 0.0096 under setting [3]; 0.198 ± 0.0079 under setting [4]; 0.158 ± 0.0025 under setting [5].
As for `Cc1cccc(C)c1NC(=O)CN1CCN(CCCC(c2ccc(F)cc2)c2ccc(F)cc2)CC1` [Lidoflazine], the growth runs as follows: under setting [1], 0.311 ± 0.0035; under setting [2], 0.263 ± 0.0048; under setting [3], 0.223 ± 0.018; under setting [4], 0.174 ± 0.0022; under setting [5], 0.163 ± 0.0025.
Take `CN(C)CCCSC(=N)N` [Dimaprit dihydrochloride]: the growth is, setting by setting: under setting [1], 0.308 ± 0.011; under setting [2], 0.267 ± 0.0039; under setting [3], 0.205 ± 0.014; under setting [4], 0.201 ± 0.015; under setting [5], 0.131 ± 0.0034.
In the case of `O=C1NCCN1c1ncc([N+](=O)[O-])s1` [Niridazole], the growth stood at 0.0513 ± 0.005 under setting [1]; 0.0413 ± 0.0019 under setting [2]; 0.0452 ± 0.0004 under setting [3]; 0.0407 ± 0.00045 under setting [4]; 0.0598 ± 0.023 under setting [5].
For `CCN(CC)C(=O)N1CCN(C)CC1` [Diethylcarbamazine citrate], the growth runs as follows: under setting [1], 0.274 ± 0.031; under setting [2], 0.275 ± 0.015; under setting [3], 0.196 ± 0.017; under setting [4], 0.191 ± 0.0045; under setting [5], 0.148 ± 0.0047.
On to `CC(C)(C)NC[C@@H](O)COc1cccc2c1CCCC2=O` [(+) -Levobunolol hydrochloride], for which the growth runs as follows: under setting [1], 0.291 ± 0.0069; under setting [2], 0.267 ± 0.007; under setting [3], 0.18 ± 0.0047; under setting [4], 0.182 ± 0.0049; under setting [5], 0.136 ± 0.003.
